Records with an inconclusive call do not appear. The source made the active and inactive calls. The call rests on the fitted dose curve; in most records, active means well fitted cell-killing curve with a large enough effect; inconclusive means small, poorly fitted or top-dose-only effect, or effect the other way; inactive means no such curve, though single readings can be large or run the other way.
Test: Quantitative High-Throughput drug screen in 47 multiple myeloma cell lines against the NCATS MIPE library collection: UTMC2_PLB cell viability assay (AID 1919868); further: nearly all actives have a fitted effect of over 55% in size
Settings: CellTiter-Glo ATP luminescence, 48 h; series mostly up to 45.8 µM; viability (% of DMSO control): at the top concentration
Source text: PI: Beverly A. Mock Ph.D.
Laboratory of Cancer Biology and Genetics,
Center for Cancer Research, National Cancer Institute,
National Institute of Health, Bethesda, Maryland
Drug resistance and disease progression are common in multiple myeloma (MM) patients, underscoring the need for new therapeutic combinations. […] We hypothesized that effective combinations would reduce MYC expression and enhance p16 activity. […] These preclinical data identify potentially useful drug combinations for evaluation in drug-resistant MM and reveal potential mechanisms of combined drug sensitivity.
Described herein is the primary MIPE qHTS used to cherrypick compounds. Validated compounds were then further tested for potential synergistic activiy.
[1] Peat TJ, Gaikwad SM, Dubois W, Gyabaah-Kessie N, Zhang S, Gorjifard S, Phyo Z, Andres M, Hughitt VK, Simpson RM, Miller MA, Girvin AT, Taylor A, Williams D, D'Antonio N, Zhang Y, Rajagopalan A, Flietner E, Wilson K, Zhang X, Shinn P, Klumpp-Thomas C, McKnight C, Itkin Z, Chen L, Kazandijian D, Zhang J, Michalowski AM, Simmons JK, Keats J, Thomas CJ, Mock BA. Drug combinations identified by high-throughput screening promote cell cycle transition and upregulate Smad pathways in myeloma. Cancer Lett. 2023 Aug 1;568:216284. doi: 10.1016/j.canlet.2023.216284. Epub 2023 Jun 24. PMID: 37356470; PMCID: PMC10408729.
SEQUENCE No. (e.g., 1, 2, 3, etc.); […] (e.g., Cells, Incubation, Reagent, etc.); VALUE and DESCRIPTION.
1; Cells; 5 uL; white, solid bottom 1536-well Greiner assay plate.
2; Compounds; 23 nL; Kalypsis pin tool (Wako USA) equipped with a 1536-well pin head to transfer to the assay plates.
3; Incubation; 48 hours; 37C incubation.
4; Reagent;5uL; CellTiter Glo (Promega).
5; Detector; 425V; Luminescence; Viewlux PerkinElmer.
NOTES (numbers refer to Sequence numbers above)
1. The cell-based screening methods employed in this study were like those previously published. Briefly, the corresponding myeloma cell lines were screened in 1,536-well plates with 500 cells, 5-uL per well for inhibition of cell viability (assessed by measuring ATP levels with CellTiterGlo).
2. NCATS MIPE 4.0 library of approved and investigational drugs were added using the Kalypsis pin tool. Wells treated with DMSO only for 100% viability and media only for 0% viability were used as controls.
3. The assay plates were covered and incubated for 48 hours in a 37C, 5% CO2 incubator with controlled humidity.
4. After 48 hours, CellTilter-GloTM luminescent substrate mix (Promega) reagent was added to the assay plate and plates we incubated for 5 min at room temperature.
5. Signal was measured as median relative luminescence units on a ViewLux (PerkinElmer) multiplate reader.
[1] Heske CM, Davis MI, Baumgart JT, Wilson K, Gormally MV, Chen L, Zhang X, Ceribelli M, Duveau DY, Guha R, Ferrer M, Arnaldez FI, Ji J, Tran HL, Zhang Y, Mendoza A, Helman LJ, Thomas CJ. Matrix Screen Identifies Synergistic Combination of PARP Inhibitors and Nicotinamide Phosphoribosyltransferase (NAMPT) Inhibitors in Ewing Sarcoma. Clin Cancer Res. 2017 Dec 1;23(23):7301-7311. doi: 10.1158/1078-0432.CCR-17-1121. Epub 2017 Sep 12. PMID: 28899971; PMCID: PMC6636827.
In the case of `O=C(c1ccccc1)c1ccc2n1CCC2C(=O)O` (stereo not given), the Potency was 14.8 µM (active).
In the case of `COc1ccccc1N1CCN(CCN(C(=O)C2CCCCC2)c2ccccn2)CC1`, the “viability (% of DMSO control)” value was 190% (inactive).
For `S=c1nc[nH]c2nc[nH]c12`, the Potency was 14.8 µM (active).
In the case of `O=C(O)c1cn(-c2ccc(F)cc2)c2cc(N3CCNCC3)c(F)cc2c1=O`, the “viability (% of DMSO control)” value was 127% (inactive).
In the case of `Cc1cc(O)c2c(c1)C(=O)c1cc(O)cc(O)c1C2=O`, the “viability (% of DMSO control)” value was 183% (inactive).
For `CN(C)C(=O)[C@H](O)[C@H](Cc1ccccc1)NC(=O)c1cc2cc(Cl)ccc2[nH]1`, the Potency was 3.32 µM (active).
In the case of `NC(=NCc1ccccc1)NC(=O)c1nc(Cl)c(N)nc1N`, the “viability (% of DMSO control)” value was 90.5% (inactive).
In the case of `Cc1nc(-c2ccc(OCC(C)C)c(C#N)c2)sc1C(=O)O`, the “viability (% of DMSO control)” value was 174% (inactive).
In the case of `CCN(CC)CCOc1ccc(Cc2ccccc2)cc1`, the “viability (% of DMSO control)” value was 138% (inactive).
For `Nc1ccc(S(N)(=O)=O)cc1`, the “viability (% of DMSO control)” value was 147% (inactive).
With `CC(=O)NC[C@H]1CN(c2ccc(N3CCOCC3)c(F)c2)C(=O)O1` the “viability (% of DMSO control)” value was 154% (inactive).
With `CCCCCCCCOc1ccccc1C(=O)Nc1ccc(C(=O)OCC[N+](C)(CC)CC)cc1` the Potency was 16.6 µM (active).
In the case of `Cc1ccc(C(=O)c2cc(O)c(O)c([N+](=O)[O-])c2)cc1`, the Potency was 26.4 µM (active).
In the case of `Cc1cc(Cl)ccc1OCCCC(=O)NO`, the Potency was 9.35 µM (active).
With `CCN(CC)C(=S)SSC(=S)N(CC)CC` the Potency was 0.0118 µM (active).
In the case of `CN(C)c1ccc2nc3ccc(=[N+](C)C)cc-3sc2c1`, the Potency was 1.48 µM (active).
For `CN(C)CCc1c[nH]c2ccc(Cn3cncn3)cc12`, the “viability (% of DMSO control)” value was 138% (inactive).
In the case of `COC1=C(OC)C(=O)C(CCCCCCCCCCO)=C(C)C1=O`, the Potency was 26.4 µM (active).
With `COc1ccc2cc([C@H](C)C(=O)O)ccc2c1` the Potency was 23.5 µM (active).
For `O=c1c(O)c(-c2cc(O)c(O)c(O)c2)oc2cc(O)cc(O)c12`, the “viability (% of DMSO control)” value was 137% (inactive).
In the case of `C[C@H](Cn1cnc2c(N)ncnc21)OCP(=O)(O)O`, the “viability (% of DMSO control)” value was 121% (inactive).
In the case of `Cc1cc(=O)c2c(O)c3c(O)cc(=O)c4c3c3c(cc(O)c1c23)C(C)(C)C=4O`, the Potency was 0.296 µM (active).
For `CC(=O)N1CCN(c2ccc(OC[C@H]3CO[C@](Cn4ccnc4)(c4ccc(Cl)cc4Cl)O3)cc2)CC1`, the “viability (% of DMSO control)” value was 159% (inactive).
With `O=c1oc2cc(O)ccc2s1` the “viability (% of DMSO control)” value was 136% (inactive).
With `O=C(O)c1cccnc1Nc1cccc(C(F)(F)F)c1` the “viability (% of DMSO control)” value was 132% (inactive).
In the case of `CCC[C@@H]1C[C@@H](C(=O)N[C@@H]([C@H]2O[C@H](SC)[C@H](O)[C@@H](O)[C@H]2O)[C@@H](C)O)N(C)C1`, the Potency was 0.0166 µM (active).
For `O=C(NOCC1CC1)c1ccc(F)c(F)c1Nc1ccc(I)cc1Cl`, the Potency was 13.2 µM (active).
With `C[Se]CCC(N)C(=O)O` (stereo not given) the “viability (% of DMSO control)” value was 129% [at 92.2 µM] (inactive).
In the case of `Cc1ncc([N+](=O)[O-])n1CC(C)O` (stereo not given), the Potency was 18.7 µM (active).
With `Cc1cccc(CN2CCN(C(c3ccccc3)c3ccc(Cl)cc3)CC2)c1` (stereo not given) the Potency was 20.9 µM (active).
For `Cc1c(C(=O)NN2CCCCC2)nn(-c2ccc(Cl)cc2Cl)c1-c1ccc(Cl)cc1`, the Potency was 20.9 µM (active).
With `CC[C@]1(O)C[C@H]2CN(CCc3c([nH]c4ccccc34)[C@@](C(=O)OC)(c3cc4c(cc3OC)N(C=O)[C@H]3[C@@](O)(C(=O)OC)[C@H](OC(C)=O)[C@]5(CC)C=CCN6CC[C@]43[C@@H]65)C2)C1` the Potency was 0.0093 µM (active).
In the case of `COc1cc2c(N3CCN(C(=O)Nc4ccc(OC(C)C)cc4)CC3)ncnc2cc1OCCCN1CCCCC1`, the Potency was 4.18 µM (active).
For `CN(C)CCCC1(c2ccc(F)cc2)OCc2cc(C#N)ccc21` (stereo not given), the “viability (% of DMSO control)” value was 106% (inactive).
For `CN(c1nccc(=O)[nH]1)C1CCN(c2nc3ccccc3n2Cc2ccc(F)cc2)CC1`, the Potency was 16.6 µM (active).
For `Clc1ccc(C(Cn2ccnc2)OCc2ccc(Sc3ccccc3)cc2)c(Cl)c1` (stereo not given), the Potency was 33.2 µM (active).
With `Oc1ccc(OCc2ccccc2)cc1` the “viability (% of DMSO control)” value was 103% (inactive).
For `CCN(CC)CCOc1ccc(Nc2ncc3cc(-c4c(Cl)cccc4Cl)c(=O)n(C)c3n2)cc1`, the Potency was 0.132 µM (active).
With `Nc1nc(N)c(N=O)c(OCC2CCCCC2)n1` the Potency was 5.26 µM (active).
In the case of `C[C@@H](N)C1CCC(C(=O)Nc2ccncc2)CC1` (stereo not given in full), the Potency was 6.62 µM (active).
Potency means the concentration at half of the fitted maximal effect.
